# Experimental data taken from PubChem BioAssay.
# Several values for one entry are separate records, joined by “and”; a condition that tells them apart may be missing. Identical values can stand only once. Results filed as inconclusive are left out. Some structures have more than one record in an assay (separate samples or runs), and their calls can disagree. Activity calls are given as the source filed them.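 The calls were made as follows, unless noted: active = compounds whose cell count with miR-34 switched on is under 0.7 times the count with it off; inactive = the rest.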
# Columns and labels:
# [1] = Wnt pathway potentiators raising nuclear beta-catenin – imaging, WNT3A-conditioned medium, mouse C2C12, NPC library, primary screen (AID 1117326; in the data active = nuclear beta-catenin stimulation mostly above about 4.2%, no sharp cut-off; inactive = mostly below about 10%); settings: stronger effect = higher value
# [2] = stimulators of insulin release from INS-1E, primary screen, cell-based, 5 mM glucose, NPC library (AID 1117329;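 active = compound raises insulin release from rat beta cells at 5 mM glucose, no numeric limit stated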); settings: rat INS-1E insulin secretion, at 10 µM, stronger effect = higher value
# [3] = growth inhibition of GSK3B-pretreated HCT116 cells – cell-based, CellTiter-Glo, 0.2 to 20 µM (AID 1117336;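 active = compounds lowering colon cancer cell viability after pretreatment blocking the GSK3B kinase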); settings: HCT116 viability after GSK3B inhibitor, at 20 µM, stronger effect = higher value
# [4] = inhibition of endothelial tube formation, primary screen, imaging, VEGF stimulated, CD31 staining, tube area, NPC library (AID 1117340;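 active = compound that reduces growth-factor-driven endothelial tube area in a mixed cell culture, no cutoff stated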); settings: VEGF-stimulated ADSC/ECFC co-culture, at 10 µM, stronger effect = higher value
# [5] = GLP1 release stimulators, primary, NCI-H716, NPC library (AID 1117341;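 active = compound raises GLP1 secretion from the human gut endocrine cells, with no numeric limit stated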); settings: NCI-H716 cells, at 10 µM, stronger effect = higher value
# [6] = HCT116 colon cancer cell growth inhibition, primary screen, CellTiter-Glo luminescence, NPC library (AID 1117342;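 active = compounds that lower survival of HCT116 colon cancer cells in the luminescence readout, no numeric limit stated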); settings: at 20 µM (top of the series)
# [7] = reduced SW480 viability measured with CellTiter-Glo, NPC library, primary (AID 1117343;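 active = compounds that lower viability of the colon cancer cells in the luminescence readout, with no numeric limit stated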); settings: CellTiter-Glo luminescence; at 20 µM (top of the series)
# [8] = NPC library primary testing for decreased DLD-1 cell viability via CellTiter-Glo (AID 1117346;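 active = compounds that lower survival of DLD-1 colon cancer cells in the luminescence readout, no cutoff given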); settings: DLD-1 viability, CellTiter-Glo luminescence; at 20 µM (top of the series)
# [9] = EMT-state selective cytotoxicity in co-culture – imaging, PC-3E GFP, TEM4-18 mCherry, primary screen (AID 1345086;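 active = compounds killing one labelled cell type while sparing the other, by normalised counts and ratio limits, not self-fluorescent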;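 also: cells exposed to compound for 72 h before imaging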;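 as to red/green cell ratio (normalised): normalised mesenchymal count divided by normalised epithelial count so high means epithelial killing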); settings: PC-3E GFP / TEM4-18 mCherry co-culture, imaging cell counts, at 1 µM
# [10] = viability loss in pontine glioma line – cell-based, SU-DIPG-IV, MIPE4.0, CellTiter-Glo, qHTS, dose response (AID 1347063; cut-off not given, nearly all actives have AC50 up to about 30 µM;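 also: compound exposure lasted 48 hours before the viability readout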); settings: CellTiter-Glo ATP luminescence
# [11] = viability loss in pontine glioma line – cell-based, SU-DIPG-XIII, MIPE5.0, CellTiter-Glo, qHTS, dose response (AID 1347064; cut-off not given, nearly all actives have AC50 up to about 23 µM;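 as to AC50: cells exposed to compound for 48 hours before the viability read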); settings: CellTiter-Glo ATP luminescence
# [12] = viability loss in pontine glioma line – cell-based, SU-DIPG-XXV, MIPE5.0, CellTiter-Glo, qHTS, dose response (AID 1347065; cut-off not given, nearly all actives have AC50 up to about 26 µM;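 also: cells exposed to compound for 48 hours before ATP readout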); settings: CellTiter-Glo ATP luminescence
# [13] = viability loss with induced miR-34 in A549 – imaging, A549 dox-inducible miR-34, nuclei and caspase counts, primary screen (AID 1347080); settings: A549 miR-34 inducible, Hoechst nuclei count, 48 h
# [14] = biological target: NAD(+) hydrolase SARM1 (Homo sapiens) (UniProt Q6SZW1); experiment: blocking NAD cleavage by SARM1 SAM-TIR – cell lysate, NAD-Glo luminescence (AID 1508614;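 active = compound whose remaining NAD level is above about 45 nM, limit read from the data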;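 also: higher remaining NAD means stronger inhibition of SARM1 NADase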); settings: SAM-TIR HEK293T lysate NADase, at 1 µM, stronger effect = higher value
# [15] = P. berghei load reduction in hepatocytes – cell-based, HepG2, luciferase luminescence, HepG2 viability, primary screen (AID 624349; in the data active = parasite load remaining mostly below about 12%, no sharp cut-off; inactive = mostly above about 10%;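 also: 100% = mean of DMSO negative control wells on the same plate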); settings: P. berghei liver stage in HepG2, luciferase luminescence, concentration not given here; parasite load remaining: stronger effect = lower value; viability: measured here: HepG2 viability without parasites
# [16] = signal quenchers or enhancers, Cy5 substrate/SSB – biochemical, NIH Clinical Collection, E. coli SSB, artefact control for HCV NS3 helicase inhibitor project (AID 743268; call rule not given here); settings: Cy5-oligo bound E. coli SSB, fluorescence interference
# [17] = system: Hepatitis C virus NS3 helicase; experiment: blockers of NS3h binding to DNA – biochemical, fluorescence polarization, NIH Clinical Collection, primary screen (AID 743270; call rule not given here); settings: NS3 helicase binding to Cy5-dT15 DNA, stronger effect = higher value, concentration not given here
# [18] = biological target: Single-stranded DNA-binding protein (Escherichia coli (strain K12)) (UniProt P0AGE0); experiment: SSB-ssDNA binding inhibitors – biochemical, fluorescence polarization, NIH Clinical Collection, counter-screen for HCV NS3 helicase inhibitor project (AID 743271; in the data active = inhibition above about 28%); settings: E. coli SSB-DNA binding, stronger effect = higher value, concentration not given here
# [19] = compounds distorting NS3 helicase fluorescence signal – biochemical, NIH Clinical Collection, artefact control for HCV NS3 helicase inhibitor project (AID 743272; call rule not given here;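 also: HCV NS3 helicase with a Cy5 labelled single stranded DNA probe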); settings: fluorescence interference counterscreen, HCV NS3 helicase assay; stronger effect = lower value
# [20] = biological target: 6-phosphogluconate dehydrogenase, decarboxylating (Homo sapiens) (UniProt P52209); experiment: inhibition of human phosphogluconate dehydrogenase – biochemical, recombinant enzyme, NADPH absorbance, primary screen (AID 1159550;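 active = at least 20% inhibition of 6-phosphogluconate dehydrogenase activity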); settings: recombinant 6PGD, NADPH absorbance 341 nm; at 10 µM; stronger effect = higher value
# [21] = viability loss in pontine glioma line – cell-based, SU-DIPG-XVII, MIPE5.0, CellTiter-Glo, qHTS, dose response (AID 1347060; cut-off not given, nearly all actives have AC50 up to about 26 µM); settings: CellTiter-Glo ATP luminescence
# [22] = JHH-DIPG-1 glioma cell viability, MIPE5.0 library, CellTiter-Glo luminescence, qHTS (AID 1347067; cut-off not given, nearly all actives have AC50 up to about 26 µM;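 also: cells exposed to compound for 48 hours before readout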); settings: JHH-DIPG-1 glioma viability, CellTiter-Glo ATP luminescence
# [23] = growth inhibition of DIPG cells – cell-based, MIPE5.0 library, qHTS (AID 1347068; cut-off not given, nearly all actives have IC50 up to about 30 µM); settings: SU-DIPG-XXV viability
# [24] = compounds altering HSF1 focus formation in cells – imaging, Selleck Cancer Library (AID 1347162; in the data active = plate-normalised HSF1 focus index below about 0.46); settings: human cells, HSF1 nuclear foci imaging, at 10 µM; SSMD: measured here: HSF1 foci SSMD mean; cell count: measured here: cell number; plate-normalised HSF1 focus index: stronger effect = lower value
# [25] = MELAS cybrid and Rieske KO viability enhancers – cell-based, MELAS cybrids, Rieske KO mouse fibroblasts, CellTiter-Glo, primary screen (AID 1508586;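 active = mean z-score across replicates of 1.96 or higher in either the MELAS or the Rieske mutant cell line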;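 also: z relative to plate mean and SD of compound and empty wells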); settings: low glucose
# [26] = stronger effect = lower value, cell number ratio, induced over uninduced
# [27] = measured here: relative caspase fold change +Dox/-Dox
# [28] = measured here: total cells with miR-34 induction, stronger effect = lower value
# [29] = measured here: total cells without miR-34 induction
# Chain of NAD(+) hydrolase SARM1 (Homo sapiens) (Q6SZW1 whole entry, looked up): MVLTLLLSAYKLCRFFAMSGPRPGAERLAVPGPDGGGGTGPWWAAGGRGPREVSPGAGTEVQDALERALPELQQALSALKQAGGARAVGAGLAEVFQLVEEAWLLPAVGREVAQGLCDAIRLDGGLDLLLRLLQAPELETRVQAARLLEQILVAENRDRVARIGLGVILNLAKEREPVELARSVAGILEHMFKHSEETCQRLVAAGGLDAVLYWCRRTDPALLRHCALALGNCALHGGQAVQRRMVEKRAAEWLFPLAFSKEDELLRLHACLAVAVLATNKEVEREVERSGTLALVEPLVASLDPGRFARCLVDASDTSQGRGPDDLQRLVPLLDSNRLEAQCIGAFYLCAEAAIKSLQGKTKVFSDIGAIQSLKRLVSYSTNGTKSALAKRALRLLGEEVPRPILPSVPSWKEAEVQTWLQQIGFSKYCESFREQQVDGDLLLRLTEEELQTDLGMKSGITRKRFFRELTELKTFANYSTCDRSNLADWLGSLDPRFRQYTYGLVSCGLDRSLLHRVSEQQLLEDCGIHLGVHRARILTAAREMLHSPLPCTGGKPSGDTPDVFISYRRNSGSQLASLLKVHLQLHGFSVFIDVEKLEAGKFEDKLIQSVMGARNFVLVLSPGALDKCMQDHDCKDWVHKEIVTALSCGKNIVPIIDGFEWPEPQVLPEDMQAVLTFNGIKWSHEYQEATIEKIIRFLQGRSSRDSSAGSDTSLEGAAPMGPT
# Chain of 6-phosphogluconate dehydrogenase, decarboxylating (Homo sapiens) (P52209 whole entry, looked up): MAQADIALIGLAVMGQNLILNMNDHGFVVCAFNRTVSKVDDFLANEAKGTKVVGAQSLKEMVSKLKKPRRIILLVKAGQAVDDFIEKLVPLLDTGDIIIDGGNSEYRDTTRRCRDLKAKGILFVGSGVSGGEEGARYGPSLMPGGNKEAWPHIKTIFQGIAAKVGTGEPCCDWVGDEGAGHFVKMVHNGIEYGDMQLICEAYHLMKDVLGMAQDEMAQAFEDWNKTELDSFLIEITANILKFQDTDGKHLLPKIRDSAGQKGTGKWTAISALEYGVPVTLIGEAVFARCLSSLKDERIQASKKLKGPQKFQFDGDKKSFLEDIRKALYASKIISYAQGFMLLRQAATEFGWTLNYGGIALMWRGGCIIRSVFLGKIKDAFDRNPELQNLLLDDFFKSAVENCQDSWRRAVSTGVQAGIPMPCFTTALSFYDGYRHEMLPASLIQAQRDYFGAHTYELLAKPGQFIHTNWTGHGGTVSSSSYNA
smiles,measurement,setting,value
C[C@@H]1CC(=O)NN=C1c1ccc(NN=C(C#N)C#N)cc1,nuclear beta-catenin stimulation,[1]; at 10 µM,7.5% (inactive) and 2.8% (inactive)
same,nuclear beta-catenin stimulation,"[1]; stimulation, at 2 µM",0% and -0.4%
same,insulin secretion stimulation,[2],-2.9% (inactive) and -1.5% (inactive)
same,viability decrease,[3],-8.85% (inactive) and 2.3% (inactive)
same,tube area decrease,[4],41.6% (active) and 22.4% (inactive)
same,GLP1 secretion stimulation,[5],1.1% (inactive) and -7% (inactive)
same,inhibition of viability,[6],-20.6% (inactive) and 6.9% (inactive)
same,viability decrease (inhibition),[7],30.7% (inactive) and -5.7% (inactive)
same,viability decrease (inhibition),[8],12.6% (inactive) and 21.9% (inactive)
same,red/green cell ratio (normalised),"[9]; actives lie on both sides, counts scaled to control wells, 1 = unselective",1.17 (inactive)
same,normalised cell number,[9]; measured here: epithelial PC-3E GFP cell survival,1.03
same,normalised cell number,[9]; measured here: mesenchymal TEM4-18 mCherry cell survival,1.21
same,AC50,[10],23.5 µM (active)
same,AC50,[11],18.6 µM (active)
same,AC50,[12],9.34 µM (active)
same,fold change,[13]; [26],0.967 (inactive)
same,fold change,[13]; [27],0.752
same,cell count,[13]; [28],8720
same,cell count,[13]; [29],9020
same,remaining NAD,[14],10 nM (inactive)
C[C@@H]1C[C@H]2[C@@H]3CCC4=CC(=O)C=C[C@]4(C)[C@@]3(F)[C@@H](O)C[C@]2(C)[C@@]1(O)C(=O)CO,parasite load remaining,[15],76.8% (inactive) and 55.7% (inactive)
same,viability,[15],86.4% and 108%
same,fluorescence ratio,[16],1.05 (inactive)
same,inhibition,[17],-3.18% (inactive)
same,inhibition,[18],0.29% (inactive)
same,fluorescence ratio,[19],1 (inactive)
same,nuclear beta-catenin stimulation,[1]; at 10 µM,-0.3% (inactive)
same,nuclear beta-catenin stimulation,"[1]; stimulation, at 2 µM",-1.3%
same,insulin secretion stimulation,[2],8.4% (inactive)
same,viability decrease,[3],-0.1% (inactive)
same,tube area decrease,[4],-12.9% (inactive)
same,GLP1 secretion stimulation,[5],4.4% (inactive)
same,inhibition of viability,[6],-7% (inactive)
same,viability decrease (inhibition),[7],-0.8% (inactive)
same,viability decrease (inhibition),[8],5.8% (inactive)
same,inhibition,[20],0.502% (inactive)
same,outcome,[21],inactive
same,outcome,[11],inactive
same,outcome,[12],inactive
same,outcome,[22],inactive
same,outcome,[23],inactive
same,fold change,[13]; [26],0.906 (inactive) and 0.84 (inactive) and 0.875 (inactive)
same,fold change,[13]; [27],1.6 and 0.779 and 1.31
same,cell count,[13]; [28],7720 and 3310 and 7020
same,cell count,[13]; [29],8520 and 3940 and 8020
same,SSMD,[24],1.52
same,cell count,[24],6940
same,plate-normalised HSF1 focus index,[24],1.08 (inactive)
same,z-score,"[25]; MELAS cybrid survival, CellTiter-Glo 48 h, stronger effect = higher value",0.843 (inactive)
same,z-score,"[25]; Rieske KO mouse fibroblast survival, CellTiter-Glo 72 h",0.569
